Source: PubChem BioAssay
The list is not random: actives were taken first. Their share in the collection is about 3.5%.
TEAD-YAP inh: TEAD-YAP interaction inhibition | HEK-TIYL cells, TEAD-Gal4/YAP UAS-luciferase luminescence | inhibition, % at 9.12 µM | 640,000 tested, 1.4% active | AID 1259422; in the data active means inhibition above about 32%;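 further: 0% = median of test compound wells and 100% = reference inhibitor wells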
MITF inh: blocks human microphthalmia-associated transcription factor. inhibition, % at 2.6 µM. AlphaScreen MITF homodimerization, bead proximity signal. 650,000 tested, 0.91% active. O75030; in the data active means inhibition above about 50%;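 further: 0% = vehicle wells with protein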
FBW7 activator: activators of human E3 ligase FBW7; Q969H0; 650,000 tested, 0.13% active; AlphaScreen FBW7–phospho-cyclin E peptide binding, activator screen; AID 1259310; normalized activity (activation), % at 26.1 µM; in the data active means normalized activity above about 1.9%;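 further: purified mutant Fbw7 with reduced substrate affinity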
GPR151 activ: activators of human GPR151; Q8TDV0; PathHunter beta-arrestin GPR151 cells, luminescence; activation, % at 11.2 µM; 650,000 tested, 1% active; AID 1508602; in the data active means activation above about 4.9%;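 further: 0% = median of compound wells and 100% = cells with positive control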
GPR151 confirm: confirmation of human GPR151 activators | shares compounds with GPR151 activ | GPR151 PathHunter beta-arrestin cells, luminescence, 90 min; % of EA-reagent control over plate median | activation, % at 11.2 µM | 6,700 tested, under 10 active | AID 1508609;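 active means mean percent activation across replicates above the confirmation screen cutoff of 4.91%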
GPR119 ag: activates human GPR119 in a GPR151 counter-screen; GPR119 PathHunter beta-arrestin cells, luminescence, 90 min; 0 = compound-well median, 100 = enzyme-acceptor control; activation, % at 11.2 µM; shares compounds with GPR151 activ; 6,700 tested, 0.3% active;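 active means mean percent activation in the counterscreen above 29.09%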;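 further: counterscreen on off-target GPR119 to flag nonselective hits from the GPR151 activator screen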
Target sequence (Q8TDV5 whole entry, looked up): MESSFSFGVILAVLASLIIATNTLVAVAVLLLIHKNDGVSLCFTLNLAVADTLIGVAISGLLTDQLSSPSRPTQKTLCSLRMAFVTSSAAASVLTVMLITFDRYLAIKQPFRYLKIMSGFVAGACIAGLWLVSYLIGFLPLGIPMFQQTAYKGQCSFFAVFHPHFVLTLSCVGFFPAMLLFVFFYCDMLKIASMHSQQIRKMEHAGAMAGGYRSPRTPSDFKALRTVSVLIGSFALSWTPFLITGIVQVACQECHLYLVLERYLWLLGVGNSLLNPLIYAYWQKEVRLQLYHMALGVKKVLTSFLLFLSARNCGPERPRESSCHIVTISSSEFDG
* = called active by the depositor; / = no result given; ! = not confirmed by another sample.

SMILES	TEAD-YAP inh	MITF inh	FBW7 activator	GPR151 activ	GPR151 confirm	GPR119 ag
CCOc1ccc(NC(=O)COC)cc1	-13	2	0	5.4*	1	6
Cc1ccc(-n2ncc3c(=O)n(CC(=O)NCCc4ccccc4)cnc32)cc1C	3	20	0	-2	/	/
CCN1C(=O)NC(c2ccc([N+](=O)[O-])cc2)C(C(=O)OCCOc2ccccc2)=C1C (stereo not given)	1	9	0	0	/	/
Nc1c(-c2nc3ccccc3[nH]2)sc2nc3c(cc12)CCC3	27	-1	0	-2	/	/
COC(=O)c1c(NC(=O)Nc2cccc(Cl)c2)sc(C)c1C	-6	0	1	2	/	/
CC(C)(C)c1nnc(NC(=O)c2ccc(Cl)nc2Cl)s1	-39	-10	0	8.1*	-1	-5
Cc1nc(NC(=O)c2cccs2)ccc1I	-22	4	0	-2	/	/
CNC(=O)c1cc(F)ccc1Nc1cc(Nc2ccc(N3CCCC3=O)cc2)ncc1C(F)(F)F	32	-7	0	1	/	/
CCOc1cc(/C=C2\SC(N)=NC2=O)cc(Cl)c1OCC	0	-11	0	0	/	/
N#Cc1ccsc1NC(=O)c1ccccc1	-12	-13	0	-3	/	/
COC(=O)c1ccc(NC(=S)NCCO)cc1	-3	13	0	6.3*	1	3
O=C(Cn1c(=O)oc2cc(S(=O)(=O)N3CCCC3)ccc21)NCc1ccccc1Cl	9	-4	0	-1	/	/
CC(=O)c1ccc(NC(=O)C(=O)NC2CCCc3ccccc32)cc1 (stereo not given)	-2	5	0	6.7*	0	-4
Cc1ccc(Cl)cc1NC(=O)c1c(-c2c(Cl)cccc2Cl)noc1C	4	16	0	6.0*	0	2
O=C(c1ccccc1F)N1CCN(Cc2c[nH]c3ccccc23)CC1	16	35	0	-1	/	/
[O-][n+]1ccccc1SSc1cccc[n+]1[O-]	96*	1	0	6.9*	-1	-14
CCN(CC)C(=O)C1CCCN(C(=O)c2cc(COc3ccc4ncccc4c3)on2)C1 (stereo not given)	8	-8	0	-1	/	/
Cc1ccc(C)n1-c1ccc(C(=O)O)cc1	5	-11	-1	0	/	/
CCCCOc1nc2ccccc2nc1C(C#N)C(=O)OCC (stereo not given)	-7	-13	0	5.3*	0	-4
CSCCC(NC(C)=O)C(=O)Oc1ccc2c3c(c(=O)oc2c1)CCCC3 (stereo not given)	4	15	1	5.4*!	0	-4
O=C(Oc1ccc(Cl)cc1Cl)c1ccc(Br)o1	7	4	0	1	/	/
CN(C)C=NC1=NN(c2ccccc2)CC1	6	-3	0	1	/	/
O=C(CC1C(=O)NCCN1CC(c1ccccc1)c1ccccc1)NC1CCC(O)CC1 (stereo not given)	2	12	0	5.3*	-1	-7
CCOC(=O)c1c(NC(=O)c2ccc(OC)c([N+](=O)[O-])c2)sc(C(C)=O)c1C	6	-4	0	-1	/	/
COc1cc(/C=C2/NC(=S)NC2=O)cc(Br)c1OC(=O)C12CC3CC(CC(C3)C1)C2	-7	9	0	1	/	/
SMILES	TEAD-YAP inh	MITF inh	FBW7 activator	GPR151 activ	GPR151 confirm	GPR119 ag
NC(=O)NC1NC(=O)NC1=O (stereo not given)	-8	8	1	5.7*!	0	11
Cc1ccc2oc(-c3cccc(N)c3)nc2c1	-6	4	0	-9	/	/
CC(C)C(c1nnnn1Cc1ccccc1)N1CCN(C2CCCC2)CC1 (stereo not given)	4	3	0	9.0*	-1	-3
COc1ccc(N2C(=O)CN(C(=O)c3ccccn3)CC2(C)C)cc1	-1	11	0	-1	/	/
COc1ccc2ccccc2c1CN1CCN(CC(C)(C)C)C(CCO)C1 (stereo not given)	-3	11	0	7.7*	0	-7
COc1ccc(CCc2nnc(CCC(=O)NCCc3ccccc3F)o2)cc1	-4	1	0	6.5*	0	-4
Cc1ccc(C)c(N(CC(=O)NC(C(C)C)C(C)C)S(C)(=O)=O)c1	2	1	0	5.9*	-1	3
COc1cc(N=Cc2c(O)n(-c3ccccc3F)c(=O)[nH]c2=O)cc(OC)c1	-23	12	0	1	/	/
